The values that follow come from PubChem BioAssay (NCATS).

Structures are written as SMILES. Results filed as inconclusive are left out. Calls of active or inactive are those of the source. Unless noted, calls come from the whole dose curve; as a rule, active = well fitted curve in the direction sought with a large enough effect; inconclusive = small, poorly fitted or top-dose-only effect, or another doubt; inactive = no such curve, though single readings can be large; an effect the other way counts as inactive or inconclusive.

Test [1] in a line: Cytometric Cell-Based qHTS for Inhibitors of the mTORC1 Signaling Pathway in MEF (Tsc2-/-, p53-/-) Cells (AID 2660).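 Note: Tsc2 and p53 null MEFs carrying empty vector with compound for 24 h; percent of cells above a phospho-rpS6 to PI ratio cutoff in each well.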 Summed up: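 Percent of cells positive for normalized phospho-S6 staining is reported, with the cutoff set from rapamycin (7.5 nM) versus DMSO wells. Tsc2-/-, p53-/- MEFs received compound for 24 hrs.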
(qHTS replaces the single test concentration by a dilution series.)

Test [2] in a line: High Content Imaging Cell-Based qHTS for Inhibitors of the mTORC1 Signaling Pathway in MEF (Tsc2-/-, p53-/-) Cells (AID 2666).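 Note: percent of cells scored positive for phospho-rpS6 Ser235/236 immunostaining by imaging.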 Conditions: at 38.3 µM (top of the series). Summed up: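 Cells were plated, dosed with compound after 24 hrs, and incubated another 24 hrs at 37 degree Celsius. Fixed cells were immunostained for phospho-rpS6 Ser235/236 and counterstained, and the normalized signal was scored as % active cells against rapamycin and DMSO controls.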

Test [3] is described as follows: High Content Imaging Cell-Based qHTS for Inhibitors of the mTORC1 Signaling Pathway in MEF Cells (AID 2667).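 Note: Tsc2-/- p53-/- MEFs stably re-expressing wild-type Tsc2 exposed 24 h.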 Summed up: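 Immunofluorescence for rpS6 phosphorylation in MEFs of Tsc2-/-, p53-/- background rescued with WT Tsc2. Compound exposure lasted 24 hrs. Inhibition was scored against rapamycin-treated control wells.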
In test [4] the target is Ubiquitin carboxyl-terminal hydrolase 2 (Homo sapiens) (UniProt O75604). Put plainly: qHTS Validation Assay for Inhibitors of Ubiquitin-specific Protease USP2a Using CHOP2 as the Reporter (AID 463106). Summed up:
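10nM USP2 core + cpd, 30min RT; add 25nM Ub-CHOP2/25nM substrate; 60min RT; FI 485/531nm. Buffer Tris pH 8.0, CaCl2, BME, CHAPS. Norm. to NEM = 100% inhibition; time-zero read flags fluorescent artifacts.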

The target of test [5] is DNA polymerase III PolC-type (Bacillus subtilis (strain 168)) (UniProt P13267). In words: qHTS Validation Assay for the Inhibitors of DNA Replication in Gram-Positive Bacteria (AID 485295). Note: potency is the fitted concentration of half-maximal effect. The procedure, abridged: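 Primed replication of single-stranded M13Gori by a four-protein B. subtilis holoenzyme is measured at room temperature. Double-stranded product is quantified by PicoGreen fluorescence after an EDTA stop; inhibition is scaled between DMSO and EDTA controls.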
DNA polymerase III PolC-type (Bacillus subtilis (strain 168)), sequence (P13267 whole entry, looked up): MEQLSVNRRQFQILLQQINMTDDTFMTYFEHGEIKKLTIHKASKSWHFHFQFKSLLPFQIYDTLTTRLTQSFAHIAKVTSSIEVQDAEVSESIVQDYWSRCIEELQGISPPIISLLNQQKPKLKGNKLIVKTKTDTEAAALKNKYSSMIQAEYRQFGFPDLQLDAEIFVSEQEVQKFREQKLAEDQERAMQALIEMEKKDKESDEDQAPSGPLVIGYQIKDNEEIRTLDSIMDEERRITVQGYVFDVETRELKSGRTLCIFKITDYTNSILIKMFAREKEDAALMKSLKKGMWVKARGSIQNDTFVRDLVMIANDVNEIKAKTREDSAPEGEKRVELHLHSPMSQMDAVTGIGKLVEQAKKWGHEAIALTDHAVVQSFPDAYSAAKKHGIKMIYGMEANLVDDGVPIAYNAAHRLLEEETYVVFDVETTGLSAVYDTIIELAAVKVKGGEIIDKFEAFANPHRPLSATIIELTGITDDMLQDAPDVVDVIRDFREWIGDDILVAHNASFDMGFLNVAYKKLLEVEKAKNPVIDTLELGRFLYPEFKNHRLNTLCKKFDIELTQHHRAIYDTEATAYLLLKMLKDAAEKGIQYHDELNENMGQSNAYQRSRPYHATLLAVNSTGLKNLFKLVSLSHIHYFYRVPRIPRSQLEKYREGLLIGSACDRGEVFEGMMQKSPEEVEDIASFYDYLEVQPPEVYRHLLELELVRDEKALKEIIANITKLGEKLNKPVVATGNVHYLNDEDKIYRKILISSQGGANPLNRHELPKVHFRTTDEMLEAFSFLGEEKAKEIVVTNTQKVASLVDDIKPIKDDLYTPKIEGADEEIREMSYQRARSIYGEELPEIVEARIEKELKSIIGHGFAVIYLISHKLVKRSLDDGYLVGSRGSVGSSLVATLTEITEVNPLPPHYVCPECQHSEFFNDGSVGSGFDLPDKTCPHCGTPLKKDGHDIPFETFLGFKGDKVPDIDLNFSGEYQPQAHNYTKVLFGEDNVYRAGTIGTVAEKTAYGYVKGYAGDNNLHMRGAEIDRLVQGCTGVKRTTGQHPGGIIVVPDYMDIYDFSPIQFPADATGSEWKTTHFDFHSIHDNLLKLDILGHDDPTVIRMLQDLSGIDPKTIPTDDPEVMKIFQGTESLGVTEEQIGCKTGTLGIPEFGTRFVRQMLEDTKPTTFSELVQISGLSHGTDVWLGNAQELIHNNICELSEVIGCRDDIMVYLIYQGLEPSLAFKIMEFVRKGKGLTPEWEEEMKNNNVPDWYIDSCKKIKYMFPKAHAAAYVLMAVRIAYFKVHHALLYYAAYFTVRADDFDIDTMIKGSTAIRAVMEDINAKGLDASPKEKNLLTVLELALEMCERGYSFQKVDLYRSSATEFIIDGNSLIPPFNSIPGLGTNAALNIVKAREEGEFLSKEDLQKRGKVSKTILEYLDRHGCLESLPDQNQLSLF

For test [6], the target named is Beta-2 adrenergic receptor (Homo sapiens) (UniProt P07550). In words: qHTS validation assay of beta-arrestin-biased ligands of beta2-adrenergic receptor (AID 485366). Summed up: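 Luminescence from a tTA-responsive luciferase, induced when recombinant beta-arrestin is recruited to recombinant beta2-AR, served as the agonism signal. Cells were exposed to compound for 18 hr at 37 degrees C; titrations spanned up to 46 microM.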
Beta-2 adrenergic receptor (Homo sapiens), sequence (P07550 whole entry, looked up): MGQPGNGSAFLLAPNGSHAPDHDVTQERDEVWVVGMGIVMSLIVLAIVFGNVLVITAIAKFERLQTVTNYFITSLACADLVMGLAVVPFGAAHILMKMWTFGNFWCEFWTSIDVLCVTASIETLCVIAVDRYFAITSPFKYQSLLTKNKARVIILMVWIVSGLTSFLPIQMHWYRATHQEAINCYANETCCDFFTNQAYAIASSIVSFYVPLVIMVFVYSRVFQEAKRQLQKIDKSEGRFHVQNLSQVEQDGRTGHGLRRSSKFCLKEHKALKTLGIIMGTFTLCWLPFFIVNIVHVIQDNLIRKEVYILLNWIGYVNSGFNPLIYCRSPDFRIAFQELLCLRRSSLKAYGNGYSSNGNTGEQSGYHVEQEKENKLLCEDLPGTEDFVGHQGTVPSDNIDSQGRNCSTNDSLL

The nature of test [7]: qHTS for differential inhibitors of proliferation of Plasmodium falciparum line 7G8 (AID 1815).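 Note: parasite growth measured after three days of incubation.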 Note: potency is the fitted concentration of half-maximal effect.
A short description of test [8]: qHTS for differential inhibitors of proliferation of Plasmodium falciparum line D10 (AID 1877).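 Note: parasites grown with compound for 72 h before DNA staining.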 Note: potency is the fitted concentration of half-maximal effect.
Test [9] in a line: qHTS for differential inhibitors of proliferation of Plasmodium falciparum line HB3 (AID 1886).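 Note: parasites grown with compound for 72 h before SYBR Green readout.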 Note: potency is the fitted concentration of half-maximal effect. As to conditions: Potency: Plasmodium falciparum HB3 proliferation inhibition.
Test [10] concerns the target Ferritin light chain (Equus caballus) (UniProt P02791). Put plainly: qHTS Validation Assay for Identification of Novel General Anesthetics (AID 2323). Summed up: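 Apoferritin from horse spleen (10 uM) was mixed with 1-aminoanthracene at 50% saturation in PBS, then compounds were added. After 10 min at room temperature, fluorescence was read (ex 380 nm, em 535 nm) and normalized to free-probe and complex controls.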

Test [11] has as its target ATP-dependent DNA helicase Q1 (Homo sapiens) (UniProt P46063). In words: qHTS Validation Assay for Inhibitors of RecQ-Like Dna Helicase 1 (RECQ1) (AID 2353). Summed up: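 50 nM RECQ1T1 preincubated 15 min with compound in Tris pH 8.0 buffer with MgCl2, DTT, Tween-20 and 2.5 ug/ml poly(dI-dC); started with 200 nM TAMRA/BHQ-2 forked duplex and 2 mM ATP. Unwinding read as fluorescence (525/598 nm), two reads 2 h apart.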

The nature of test [12]: Cytometry Cell-Based qHTS for Inhibitors of the mTORC1 Signaling Pathway in MEF cells (AID 2668).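 Note: Tsc2-/- p53-/- mouse embryonic fibroblasts stably re-expressing wild-type Tsc2; percent cells positive for phospho-rpS6 Ser235/236 relative to propidium iodide stain.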 The procedure, abridged: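 Pathway inhibition in WT Tsc2-rescued Tsc2-/-, p53-/- MEFs is measured as the Alexa-488 phospho-rpS6 to propidium iodide intensity ratio after 24 hrs of compound at 37 degree Celsius. PI-stained cell number gives viability.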
Test [13] is described as follows: Validation screen for small molecules that induce DNA re-replication in MCF 10A normal breast cells (AID 463097). Note: nearly all actives have a fitted effect of over 60% in size. Summed up:
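DNA re-replication was detected as a rise in nuclei with elevated Hoechst fluorescence after a 48 hr compound exposure of MCF 10A cells at 37 C.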

Test [14] in a line: qHTS Validation Assay to Find Inhibitors of Chronic Active B-Cell Receptor Signaling (AID 485345; active = well fitted curve in the direction sought with a large enough effect in the main read-out, with a control signal flat, not every such curve was filed as active). Summed up:
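Read-out: ratio of filter-corrected green (IkappaBalpha fusion) to red (native) luciferase signal in doxycycline-induced TMD8 cells after 4 h at 37C. Titration spanned 46 uM–3 nM; Data were normalised to basal cells and 10 uM MG-132 wells.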

A short description of test [15]: qHTS for differential inhibitors of proliferation of Plasmodium falciparum line 3D7 (AID 1876). Note: potency is the fitted concentration of half-maximal effect.
The nature of test [16]: qHTS Assay for Modulators of Human Peripheral Myelin Protein 22 (PMP22) Expression/Activity (AID 1967; active = well fitted curve in the direction sought with a large enough effect in the signal ratio; the % refers to the signal ratio). Summed up: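 Quantitative HTS in a mouse Schwann cell line expressing dual click beetle luciferases: Pmp22 promoter (green) and control EF-alpha promoter (red). After 24h treatment, corrected green/red signal ratio gave %Activity relative to untreated cells.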
Test [17] in a line: qHTS for differential inhibitors of proliferation of Plasmodium falciparum line W2 (AID 1883).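 Note: potency is the fitted concentration of half-maximal effect; parasites grown with compound for 72 h before lysis and staining.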 As to conditions: Potency: Plasmodium falciparum W2 proliferation inhibition.
Test [18] in a line: qHTS Assay for Identification of Small Molecule Inducers of Hypoxia Response (AID 2120; active = well fitted curve in the direction sought with a large enough effect in the signal ratio, with a control signal flat, not every such curve was filed as active; the % refers to the signal ratio). The procedure, abridged:
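HRE-bla ME-180 cells in Opti-MEM with 0.5% dialyzed FBS, pre-plated 4-5 h, then compound titration for 17 h at 37 degrees Celsius. CCF4 loaded 2.5 h at room temperature; 460/530 nm ratio gave %Activity and AC50 for induction.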

Test [19] can be described thus: qHTS for differential inhibitors of proliferation of Plasmodium falciparum line GB4 (AID 1816).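 Note: potency is the fitted concentration of half-maximal effect; parasite growth measured after 72 h incubation.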 As to conditions: Potency: Plasmodium falciparum GB4 proliferation inhibition.

Ubiquitin carboxyl-terminal hydrolase 2 (Homo sapiens), sequence (O75604 whole entry, looked up): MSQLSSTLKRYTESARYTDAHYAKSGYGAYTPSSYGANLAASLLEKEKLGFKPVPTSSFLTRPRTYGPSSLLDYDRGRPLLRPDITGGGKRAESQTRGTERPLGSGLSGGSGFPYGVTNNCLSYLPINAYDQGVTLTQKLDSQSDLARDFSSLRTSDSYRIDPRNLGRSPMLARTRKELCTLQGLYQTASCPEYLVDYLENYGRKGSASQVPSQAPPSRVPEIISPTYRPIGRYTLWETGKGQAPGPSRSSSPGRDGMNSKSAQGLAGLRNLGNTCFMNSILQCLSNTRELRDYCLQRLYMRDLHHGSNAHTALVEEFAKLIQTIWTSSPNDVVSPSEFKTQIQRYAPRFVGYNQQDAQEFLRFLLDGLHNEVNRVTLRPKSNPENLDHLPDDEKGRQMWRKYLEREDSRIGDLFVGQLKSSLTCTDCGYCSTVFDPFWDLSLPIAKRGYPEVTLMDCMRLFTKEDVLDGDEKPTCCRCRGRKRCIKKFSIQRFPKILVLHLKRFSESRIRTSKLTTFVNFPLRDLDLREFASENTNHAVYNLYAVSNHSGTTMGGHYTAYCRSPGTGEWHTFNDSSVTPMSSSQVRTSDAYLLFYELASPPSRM
ATP-dependent DNA helicase Q1 (Homo sapiens), sequence (P46063 whole entry, looked up): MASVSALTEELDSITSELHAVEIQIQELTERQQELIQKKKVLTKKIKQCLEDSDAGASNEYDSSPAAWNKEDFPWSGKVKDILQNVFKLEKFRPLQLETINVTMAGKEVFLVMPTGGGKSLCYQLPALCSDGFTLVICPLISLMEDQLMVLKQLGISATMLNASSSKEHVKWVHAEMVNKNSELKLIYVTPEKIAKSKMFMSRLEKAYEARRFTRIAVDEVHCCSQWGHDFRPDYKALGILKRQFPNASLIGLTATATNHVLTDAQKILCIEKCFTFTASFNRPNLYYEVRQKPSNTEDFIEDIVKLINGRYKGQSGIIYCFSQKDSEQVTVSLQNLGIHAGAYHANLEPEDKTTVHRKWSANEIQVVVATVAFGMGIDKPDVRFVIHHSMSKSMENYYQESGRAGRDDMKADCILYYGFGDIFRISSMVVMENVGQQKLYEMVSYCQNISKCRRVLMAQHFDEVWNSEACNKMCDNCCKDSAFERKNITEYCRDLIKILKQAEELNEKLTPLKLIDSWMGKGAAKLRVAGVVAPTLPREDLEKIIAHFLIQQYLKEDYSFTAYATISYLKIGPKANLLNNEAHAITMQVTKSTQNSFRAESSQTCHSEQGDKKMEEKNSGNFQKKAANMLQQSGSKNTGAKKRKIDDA
Ferritin light chain (Equus caballus), sequence (P02791 2-175 limits assumed): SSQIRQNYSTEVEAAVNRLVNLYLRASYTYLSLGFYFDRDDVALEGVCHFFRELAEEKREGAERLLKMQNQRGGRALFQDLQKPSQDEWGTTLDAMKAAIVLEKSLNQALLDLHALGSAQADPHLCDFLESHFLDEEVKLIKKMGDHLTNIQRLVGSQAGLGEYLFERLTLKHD

Consider `COc1cc2c(cc1O)CC[C@@H]1[C@@H]2CC[C@]2(C)[C@@H](O)CC[C@@H]12`, for which the outcome in test [1], in test [2], in test [4] and in [6] was inactive. For the same compound, the Potency entry in test [3] and in [5] was “inactive” each time.
On to `CNCCC(Oc1ccccc1C)c1ccccc1` (stereo not given), for which the Potency in [7] was 7.94 µM (active). Also, the Potency result in test [8], in test [9], in test [3], in test [12] and in [5] was “inactive” throughout. Moreover, the compound was classed as inactive in test [10], in [11], in [1], in test [2], in test [13] and in [4]. Besides, the outcome in [14] and in test [6] was inactive.
On to `Nc1cc(Cl)c(NC2=NCCN2)c(Cl)c1`, for which the Potency entry in [7], in [15], in test [8], in test [9], in test [3] and in [12] was “inactive” throughout. Also, in test [5], the Potency result is “inactive”. The result in test [16], in test [10], in test [11], in [1], in [2] and in test [13] was inactive. The call in [4], in test [14] and in test [6] was inactive.
Regarding `Oc1ccc(O)cc1`, the Potency was 8.91 µM (active) in test [7]; 11.2 µM (active) in test [15]; 12.6 µM (active) in test [17]; 12.6 µM (active) in [9]; 5.32 µM (active) in test [5]. Also, the call in test [10], in [11], in [4], in [14] and in test [6] was inactive. The Potency entry in [3] was “inactive”.
With `O=c1ccc2ccccc2o1`, the outcome in [18] was inactive.
For the compound `C[C@@H]1C(=O)NC2=Nc3cccc(Cl)c3CN21`, the Potency result in [7], in [15], in test [8], in [9], in test [3] and in test [12] was “inactive” each time. Also, in test [5], the Potency result is “inactive”. Also, the outcome in [16], in test [10], in test [11], in test [1], in [2] and in [13] was inactive. Further, the call in test [4], in [14] and in test [6] was inactive.
In the case of `C=CCc1ccc(O)c(OC)c1`, the result in test [18] was inactive.
Consider `CCCC1O[C@@H]2C[C@H]3[C@@H]4CCC5=CC(=O)C=C[C@]5(C)[C@H]4[C@@H](O)C[C@]3(C)[C@]2(C(=O)CO)O1` (stereo not given in full), for which the compound was called inactive in [1], in test [2], in test [4] and in test [6]. Besides, the Potency entry in test [3], in [12] and in [5] was “inactive” each time.
For `CCC(NC(C)C)C(O)c1ccc(O)c(O)c1` (stereo not given), the Potency in [7] was 11.2 µM (active); in [19], 12.6 µM (active); in test [15] it was 12.6 µM (active); in test [8] it was 12.6 µM (active); in test [17] it was 8.91 µM (active); in [9], 8.91 µM (active). The call in test [16], in test [10], in test [11], in test [1], in test [2] and in [13] was inactive. Besides, the result in test [4] and in test [14] was inactive. Also, the Potency result in [3], in test [12] and in test [5] was “inactive” each time.
Consider `CC(=O)Oc1ccc(C(c2ccc(OC(C)=O)cc2)c2ccccn2)cc1`, for which, in test [18], the call was inactive.
With `CC[C@H](C)C(=O)O[C@H]1CCC=C2C=C[C@H](C)[C@H](CC[C@@H]3C[C@@H](O)CC(=O)O3)[C@H]21`, the compound was classed as inactive in test [1], in test [2], in test [4] and in test [6]. For the same compound, the Potency result in test [5] is “inactive”.
